# Data taken from PubChem BioAssay (NCI).
# The panel holds about 83,000 compounds, 20% with a hit somewhere; the sample as a whole holds those more often.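 Plates (96-well) were seeded with cells, treated with compound at one concentration, and incubated for 48 hours before percent growth was determined.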 A number with no mark means an inactive call. Activity calls are given as the source filed them. How the source made its calls: active means growth percent below 10; inactive means the rest.
# Columns and labels:
# Experiment in all cases: NCI-60 one-dose screen, 48 h (100 = growth as untreated, 0 = no growth, -100 = all killed)
# Conditions in all cases: 10 µM
# [1] = test system: T-47D breast
# [2] = test system: BT-549 breast
# [3] = test system: MDA-MB-435 melanoma
# [4] = test system: SW-620 colon
# [5] = test system: MCF7 breast
# [6] = test system: HCT-116 colon
# [7] = test system: HCC-2998 colon
# [8] = test system: KM12 colon
Structure (SMILES),growth [1],growth [2],growth [3],growth [4],growth [5],growth [6],growth [7],growth [8]
COc1cc2c(cc1NC(=O)C(F)(F)F)-c1ccc(NC(=O)C(F)(F)F)cc1C2,83.8%,98.7%,99.6%,98.1%,94.2%,97.1%,105%,97.3%
C/C(=N\O)c1ccc(NC(=O)CSc2nnc(-c3ccccc3)n2-c2ccccc2)cc1,79.6%,20.9%,100%,83.1%,104%,28.6%,91.1%,73.3%
CCC1NC(=O)c2cc(S(N)(=O)=O)c(Cl)cc2N1 (stereo not given),104%,114%,101%,108%,106%,115%,105%,113%
O=C(CN1CCN(C(=O)c2ccccc2)CC1)Nc1ccccc1SCc1ccccc1,37.7%,68.1%,94.3%,98.5%,86.4%,85.5%,93.6%,84.2%
O=C1/C(=C/c2ccc([N+](=O)[O-])s2)Oc2cc(Cl)ccc21,11.2%,-55% (active),-25.7% (active),-40.9% (active),4.42% (active),-17.8% (active),2.91% (active),-28.4% (active)
Cc1ccc(Cl)cc1NC(=O)CCl,77.6%,57.2%,83.1%,73.7%,67.8%,62.9%,114%,96.1%
CS(=O)(=O)c1nccc(-c2c(-c3cccc(O)c3)nc3sccn23)n1,99%,113%,84.6%,106%,86.3%,91%,114%,96.6%
CCCc1nc(C(C)(C)O)c(C(=O)O)n1Cc1ccc(-c2ccccc2-c2nn[nH]n2)cc1,82.1%,103%,106%,98.6%,98.9%,106%,110%,120%
Cc1ccc(C)c(COc2cc(NC(=O)c3ccc4c(c3)OCO4)ccc2N(C)S(C)(=O)=O)c1,8.82% (active),27.5%,-15% (active),28.7%,11.1%,-34.1% (active),-41.5% (active),-10.9% (active)
COc1cc(/C=C/c2cc(/C=C/c3ccc(O)c(OC)c3)[nH]c(=O)n2)ccc1O,59.1%,55%,56.9%,43.6%,52.1%,34.7%,71%,29.3%
CS(=O)(=O)c1nccc(-c2c(-c3cccc(OCCN4CCOCC4)c3)nc3sccn23)n1,81%,108%,98.4%,97.7%,69.3%,78.4%,101%,96.6%
COc1cc(-c2nn(-c3ccc(NC(=O)NCCNS(=O)(=O)c4ccc(F)cc4)cc3)cc2-c2ccncc2)ccc1Cl,34.8%,-3.98% (active),-0.232% (active),18.3%,6.49% (active),-3.49% (active),6.84% (active),2.84% (active)
Cc1c[nH]c(=O)n(Cc2nnc(CCC(=O)c3nc4ccccc4[nH]3)o2)c1=O,34.3%,18.9%,-45.8% (active),28.9%,9.44% (active),6.25% (active),-27.9% (active),4.98% (active)
CC(=O)Nc1cc2c(cc1Cl)Cc1cc(Cl)ccc1-2,29.2%,99.2%,98.4%,97.5%,40.1%,99.3%,65.6%,87.4%
COc1cc(C2C(C#N)=C(N)Oc3cc(O)ccc32)cc(OC)c1OC (stereo not given),16%,58.5%,-44.9% (active),21.4%,19.9%,17.8%,27.6%,15.8%
CNS(=O)(=O)Oc1ccc(-c2ccc3occc3c2)cc1,89.1%,91.5%,100%,102%,111%,95.5%,96.5%,99%
COc1cc(-c2ccc[nH]2)[nH]c1/C=C1\N=C(C)C(C(=O)NC(C)C)=C1C,34%,43.8%,14.9%,7.72% (active),7.83% (active),4.6% (active),21.2%,19.3%
COc1ccc([C@H]2[C@H](C(=O)Nc3cccnc3)c3ccccc3C(=O)N2c2ccccc2)cc1,74%,90.5%,99.1%,91.4%,95.7%,49.4%,100%,60.7%
Nc1nc(Cn2c(-c3nonc3N)nc3ccccc32)nc(N2CCCCC2)n1,83%,89%,39.2%,94.4%,83.5%,87.7%,95.9%,75.6%
CS(=O)(=O)c1nccc(-c2c(-c3ccc(OCCc4ccccc4)cc3)nc3sccn23)n1,91.3%,110%,96%,93.7%,66.1%,99.6%,106%,106%
C#C[C@]1(O)CCC2C3CCc4cc(OC5CCCC5)ccc4C3CC[C@@]21C (stereo not given in full),84%,105%,94.8%,53.4%,74.3%,68.6%,74.1%,34.1%
CCn1c(CSc2nc3ccccc3c(=O)n2CCc2ccccc2)n[nH]c1=S,73.3%,72.3%,84.8%,97.5%,84%,65.5%,99%,92.3%
CCOc1ccccc1/C=N\N=C\c1ccccc1O,78.5%,84.2%,107%,105%,84.2%,98.8%,102%,95.3%
O=C1CSC(=S)N1/N=C/c1ccc(Cl)s1,102%,102%,106%,108%,101%,107%,99.8%,97.5%
COc1ccc(C(c2ccc(OCCN(C)C)cc2)c2cc3ccccc3c3ccccc23)cc1 (stereo not given),21.8%,93%,-25.4% (active),-46.6% (active),2.13% (active),-75% (active),-19.7% (active),19.3%
COc1cc(/C=C/c2cc(/C=C/c3ccc(O)c(OC)c3)n(C(=O)Nc3ccccc3Cl)n2)ccc1O,4.55% (active),-26.4% (active),4.08% (active),6.99% (active),4.41% (active),1.16% (active),2.83% (active),0.0939% (active)
CCOc1ccccc1/C=N/N1CCCCCC1,99.1%,103%,114%,96.1%,79.2%,100%,93.5%,106%
O=C(CCl)Nc1ccc(Cc2ccc(NC(=O)CCl)cc2)cc1,14.7%,-23.5% (active),0.989% (active),-21.8% (active),1.46% (active),-56.8% (active),-14.9% (active),0.445% (active)
C[C@H]1[C@H](OC(=O)CCC(=O)O)O[C@@H]2O[C@]3(C)CC[C@H]4[C@H](C)CC[C@@H]1[C@@]24OO3,31.3%,37.9%,9.74% (active),30.6%,28.4%,14.1%,48.1%,27.1%
COc1cc2cc(Oc3ccc(NC(=O)c4ccccc4)cc3)c(C)nc2cc1OC,79.8%,82.3%,104%,109%,78.7%,87.1%,125%,94.5%
